The record followed here is PubChem BioAssay AID1347383 (Zoeller Lab, School of Medicine, Boston University, 2020).

This experiment in a line: protection of CHO cells from pyrene-fatty acid UV killing, primary screen, phospholipid biosynthesis inhibitor project, ZR-82 cells, Analyticon library, screen 2 (AID 1347383).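 Also: survival reflects blocked phospholipid synthesis cutting uptake of the phototoxic fatty acid; compound and fatty acid exposure 3 h then viability read next day.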 Particulars: ZR-82 CHO cells, CellTiter Blue, at 10 µM, peroxisome-deficient CHO-K1 variant, with DGAT-1, DGAT-2 and ACAT inhibitors.

Activity calls are given as the source filed them.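 The calls were made as follows: active = cell survival after UV exposure 2 SD above solvent-only control wells at 10 µM, confirmed on one or two repeats; inactive = the rest.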

Consider `CC1=CCC(C(C)C)c2cc(C)c(O)cc21` (centres undefined), for which the call was inactive.

With `O=C1CC(c2ccc(O)cc2O)Oc2cc(O)cc(O)c21` (centres undefined), the call was inactive.

Take `COc1c(O)cc([C@@H]2Oc3cc(O)cc(O)c3C[C@@H]2O)cc1O`: the result was inactive.

On to `CC(=O)O[C@H]1C[C@@]2(C)[C@@H](CC[C@H]3[C@@]4(C)C=CC(=O)[C@@H](C)[C@@H]4[C@H](O)C(=O)[C@@]32C)/C1=C(/CCC=C(C)C)C(=O)O`, for which the call was inactive.

As for `C=C1CCC2OC(=O)C(C)=C2C2C1C13OC1(CC(C)C3=O)C1OC21C` (centres undefined), the compound was called inactive.

Take `CC1=C2C=C(CO)C(CO)CCC2(C)CCC1=O` (centres undefined): the result was inactive.

Take `COC12CC3C(C(C)C1=CC(=O)O2)C(O)C(OC(=O)/C=C/c1ccccc1)C1(O)C(C)(C)CCCC31C` (centres undefined): the compound was classed as inactive.

On to `C/C=C/C(O)CC(=O)O` (centres undefined), for which the outcome was inactive.

In the case of `C/C=C/c1ccc2oc(-c3ccc(O)c(OC)c3)c(C)c2c1`, the compound was called inactive.

With `CCCCC[C@H](O)[C@H]1C(=O)OC[C@H]1CO`, the compound was called inactive.

In the case of `O=c1c(O)c(-c2ccc(O)cc2O)oc2cc(O)cc(O)c12`, the result was inactive.

As to `Cn1c2c(O)c(O)ccc2c(=O)c2c(O)cc3c(c21)C=CC(C)(C)O3`, the result was inactive.

As for `CC(=O)NC1C=CC(CCC(NC(C)=O)C(=O)O)C=C1` (centres undefined), the compound was classed as inactive.

With `CC1=CC(=O)CC(C)(C)[C@@]1(O)/C=C/C(C)=C/C(=O)O`, the compound was classed as inactive.

`C/C=C/C=C/C(CC(=O)O)Nc1ccc(C=O)cc1` (centres undefined): the compound was called inactive.

`C[C@@H]1O[C@@H](Oc2ccc(-c3coc4cc(O[C@@H]5O[C@@H](C)[C@H](O)[C@@H](O)[C@H]5O)ccc4c3=O)cc2)[C@H](O)[C@H](O)[C@H]1O`: the call was inactive.

Turning to `Nc1ncnc2c1ncn2[C@@H]1O[C@H](CO)C[C@H]1O`, the compound was classed as inactive.

Regarding `C=CC(C)(C)c1cc(/C=C/C(=O)c2ccc(OC)cc2)c(O)cc1O`, the compound was called inactive.

Take `C=C1CC[C@@H](C)[C@](C)(CCc2ccoc2)C/C=C\C=C/1C(=O)O`: the compound was called inactive.

As for `O=C(/C=C/C=C/c1ccc2c(c1)OCO2)N1CCCCC1`, the outcome was inactive.

With `C=C[C@@]1(C)CCC2=C(C1)C(=O)CC1[C@](C)(C(=O)O)CCC[C@]21C` (some centres undefined), the compound was called inactive.

On to `COc1cc(O)cc2occ(-c3ccc(O)cc3)c(=O)c12`, for which the compound was called inactive.

On to `C/C=C/C=C/C(=O)N1CC[C@]23c4ccccc4N[C@H]4N(C)c5cccc6c5[C@]42CCN([C@H]6C2OC2(C)C)[C@H]13` (some centres undefined), for which the compound was called inactive.

Consider `CC(C)CNC(=O)/C=C/C=C/Cc1cccs1`, for which the compound was classed as inactive.

On to `OC1C(c2ccccc2)CCC(O)(c2ccccc2)C1O` (centres undefined), for which the outcome was inactive.

Consider `C/C=C(/C)C(=O)OC1C(OC2(C)CCC3C(C4C(C)CCC42)C3(C)C)OC(C)C(O)C1O` (centres undefined), for which the compound was called inactive.

With `COc1cc2oc(=O)ccc2cc1[C@H]1OC(=O)[C@]2(C)OC12` (some centres undefined), the compound was called inactive.

With `CCC/C=C\C/C=C\CCCC/C=C\Cc1cc(O)cc(O)c1`, the compound was called inactive.

With `COc1c(C)c2c(c(O)c1C/C=C(\C)CCCC(C)C(=O)O)C(=O)OC2` (centres undefined), the call was inactive.

Regarding `O=C(O)C12CCCC(CO)(CO)C1CCC13CC4C(CC12)C4(CO)C3` (centres undefined), the compound was called inactive.

As to `COc1c2cc(c(O)c1OC)CCCCC(O)CCc1ccc(O)c-2c1` (centres undefined), the call was inactive.

On to `CC(=O)NC(Cc1c[nH]c2ccccc12)C(=O)O` (centres undefined), for which the outcome was inactive.

On to `CC(=O)OC(C)C(C)(O)C(=O)O[C@@H]1CC[C@]2(C)CC(=O)C(=C(C)C)C[C@H]2[C@]1(C)OC(C)=O` (some centres undefined), for which the compound was called inactive.

On to `NC(=O)c1c[nH]c(Cc2ccccc2)cc1=O`, for which the call was inactive.

Consider `COc1cc(CCc2ccccc2)cc(O)c1C/C=C(\C)CCC=C(C)C`, for which the result was inactive.

As for `CC(C)(O)C1OC1C1=CC(=O)C2(C)OC2C1O` (centres undefined), the outcome was inactive.

In the case of `Cc1cc(O)c2c(c1)C(=O)c1cccc(O)c1C2=O`, the compound was classed as inactive.

Take `COc1c(C)c2c(c(O)c1C/C=C(\C)C(O)CC(=O)O)C(=O)OC2` (centres undefined): the call was inactive.

As for `COc1cc(O)cc(O)c1C(=O)/C=C/c1ccc(O)cc1`, the result was inactive.
